# Data as given in PubChem BioAssay.
# A number with no mark means an inactive call. This is one part of the list. Activity calls are given as the source filed them.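 How the source made its calls, unless noted: active means inhibition above a limit from the primary screen, the mean over all compounds plus 3 SD (cut at about 19% in these data); inactive means the rest.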
# Columns and labels:
# [1] = growth loss of phage-infected E. coli expressing H. pylori AddAB, confirmation, AddAB inhibitor project, absorbance, E. coli V3065, T4 phage, triplicate (AID 488942;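 active means mean inhibition above a set limit taken from the earlier primary screen, cut at about 13% in these data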;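 further: higher means less bacterial growth since AddAB block lets phage replicate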); conditions: OD, at 11.9 µM, stronger effect = higher value, T4 phage with gene 2 nonsense mutations
# [2] = growth loss of RecBCD+ E. coli with mutant T4 phage, counter-screen for AddAB inhibitor project, absorbance, V66 E. coli (AID 488955;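 active means mean inhibition above the mean of solvent-only control wells plus 3 SD, cut at about 4% in these data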;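 further: optical density read after an 18 h incubation at 37 °C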); conditions: OD growth, at 11.9 µM, stronger effect = higher value
# [3] = bacterial viability inhibition counter-screen, confirmation, counter-screen for AddAB inhibitor project, absorbance (AID 488956; in the data active means inhibition above about 25%); conditions: absorbance (AddAB counterscreen), at 11.9 µM, stronger effect = higher value
# [4] = growth loss of phage-infected RecBCD+ E. coli, confirmation, RecBCD inhibitor project, absorbance, E. coli V66, T4 gene 2 phage (AID 651982;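 active means mean inhibition over triplicates exceeding the hit threshold derived in the original primary screen, cut at about 11% in these data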); conditions: E. coli V66 + T4 2- phage, growth OD; at 11.9 µM; stronger effect = higher value
# [5] = E. coli viability inhibition, counter-screen for RecBCD inhibitor project, absorbance, high throughput (AID 651983; in the data active means inhibition above about 20%;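 further: E. coli strain V66 grown with compound alone and no phage infection; 0% = bacteria with DMSO vehicle only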); conditions: absorbance (OD) growth, at 11.9 µM, stronger effect = higher value
# [6] = growth loss of phage-infected AddAB-carrying E. coli, confirmation, counter-screen for RecBCD inhibitor project, absorbance, E. coli V3065, T4 phage (AID 651984;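 active means mean inhibition above the solvent-only control wells' mean plus 3 SD, cut at about 22% in these data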;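 further: higher means less bacterial growth from phage killing when AddAB is blocked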); conditions: E. coli expressing H. pylori AddAB + T4 phage, OD growth; at 11.9 µM; stronger effect = higher value; gene 2 mutant T4, recBCD-deleted host
# [7] = tested on: Fam108b (Abhd17b) serine hydrolase [Mus musculus]; assay: mouse Fam108b serine hydrolase inhibitors, confirmation, counter-screen for RBBP9 inhibitor project, biochemical, fluorescence polarization, triplicate (AID 1978); conditions: recombinant Fam108b, FP-Rh probe fluorescence polarization; at 9.51 µM; stronger effect = higher value;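 further: 0% = median of active Fam108b wells and 100% = catalytically dead S170A mutant; inhibitors free the probe so polarization falls as inhibition rises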
# [8] = biological target: Glutathione S-transferase omega-1 (Homo sapiens) (UniProt P78417); assay: GSTO1 inhibitor hit confirmation, counter-screen for RBBP9 inhibitor project, biochemical, fluorescence polarization, triplicate (AID 2176;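 active means inhibition above the primary screen's cutoff, its mean inhibition plus 3 SD, cut at about 35% in these data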;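 further: loss of polarization as inhibitors block binding of rhodamine sulfonate ester activity probe; 0% = GSTO1 with DMSO and 100% = wells lacking GSTO1 enzyme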); conditions: recombinant GSTO1, probe fluorescence polarization; at 5.96 µM; stronger effect = higher value
# Sequence of Glutathione S-transferase omega-1 (Homo sapiens) (P78417 whole entry, looked up): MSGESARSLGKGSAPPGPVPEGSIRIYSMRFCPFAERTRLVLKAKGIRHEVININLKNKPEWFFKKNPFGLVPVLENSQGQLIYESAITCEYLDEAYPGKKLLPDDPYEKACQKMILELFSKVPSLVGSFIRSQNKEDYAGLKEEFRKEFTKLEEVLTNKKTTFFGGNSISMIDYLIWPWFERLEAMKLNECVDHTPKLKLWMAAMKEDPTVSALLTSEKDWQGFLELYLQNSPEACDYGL
# [9] = biological target: Serine protease HTRA1 (Homo sapiens) (UniProt Q92743); assay: HTRA1 protease inhibitors, retest, confirmation, biochemical, fluorescence polarization (AID 540248;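 active means mean inhibition over three repeats above a set limit taken from the earlier primary screen, cut at about 37% in these data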;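 further: 0% = HTRA1 with DMSO and 100% = wells lacking HTRA1; inhibitors block probe binding so polarization drops and inhibition rises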); conditions: recombinant HTRA1, FP-rhodamine activity-based probe, at 5.96 µM, stronger effect = higher value
# [10] = biological target: (Lyso)-N-acylphosphatidylethanolamine lipase (Mus musculus) (UniProt Q8VD66); assay: ABHD4 inhibitors, retest, confirmation, biochemical, fluorescence polarization, mouse (AID 720658;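 active means mean inhibition across replicates above the hit cutoff set in the primary screen, cut at about 30% in these data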;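 further: 0% = wild-type ABHD4 with DMSO and 100% = catalytically dead S159A mutant with DMSO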); conditions: purified mABHD4, FP-Rh probe fluorescence polarization; at 8.92 µM; stronger effect = higher value
# Sequence of (Lyso)-N-acylphosphatidylethanolamine lipase (Mus musculus) (Q8VD66 whole entry, looked up): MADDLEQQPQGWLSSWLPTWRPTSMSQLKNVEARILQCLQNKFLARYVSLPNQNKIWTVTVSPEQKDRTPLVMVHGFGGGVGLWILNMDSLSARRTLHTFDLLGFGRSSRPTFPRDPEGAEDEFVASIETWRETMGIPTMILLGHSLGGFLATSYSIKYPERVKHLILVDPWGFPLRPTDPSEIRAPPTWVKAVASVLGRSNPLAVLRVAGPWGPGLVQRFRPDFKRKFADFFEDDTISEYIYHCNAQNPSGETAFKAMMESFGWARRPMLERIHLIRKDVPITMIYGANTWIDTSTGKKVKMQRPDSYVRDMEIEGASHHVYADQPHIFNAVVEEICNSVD
# [11] = KLF5 expression inhibitors, confirmation, DLD-1 cells, luminescence (AID 1834;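 active means inhibition above a set limit taken from the earlier primary screen, cut at about 63% in these data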;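 further: 0% = DMSO wells and 100% = LY294002 at 200 µM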); conditions: DLD-1 KLF5 promoter firefly luciferase reporter, at 4 µM, stronger effect = higher value
# [12] = cytotoxicity in rat IEC-6 cells, cytotoxicity control for KLF5 inhibitor project, cell-based, luminescence, triplicate (AID 1905; in the data active means inhibition above about 23%;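 further: cells exposed to compounds for 48 hours before viability read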); conditions: IEC-6 rat intestinal cells, viability luminescence; at 4 µM; stronger effect = higher value
# [13] = tested on: transactivating tegument protein VP16 (Human herpesvirus 1); assay: VP16 transactivation reporter inhibitors, counter-screen for SRC2 inhibitor project, cell-based, luminescence, single concentration (AID 652007; in the data active means inhibition above about 36%); conditions: cell-based VP16 transactivation luciferase reporter, at 8.9 µM, stronger effect = higher value
# [14] = biological target: Nuclear receptor coactivator 2 (Homo sapiens) (UniProt Q15596); assay: SRC2 coactivator transcriptional activity inhibitors, confirmation, cell-based, luminescence, HEK293, triplicate (AID 652008;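 active means mean inhibition above 46.5%, the solvent-only control mean plus 3 SD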;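 further: 0% = DMSO-treated cells and 100% = Gossypol at 36 µM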); conditions: HEK293 GAL4-SRC2 luciferase reporter, at 8.9 µM, stronger effect = higher value
# Sequence of Nuclear receptor coactivator 2 (Homo sapiens) (Q15596 whole entry, looked up, the tested form may be a part): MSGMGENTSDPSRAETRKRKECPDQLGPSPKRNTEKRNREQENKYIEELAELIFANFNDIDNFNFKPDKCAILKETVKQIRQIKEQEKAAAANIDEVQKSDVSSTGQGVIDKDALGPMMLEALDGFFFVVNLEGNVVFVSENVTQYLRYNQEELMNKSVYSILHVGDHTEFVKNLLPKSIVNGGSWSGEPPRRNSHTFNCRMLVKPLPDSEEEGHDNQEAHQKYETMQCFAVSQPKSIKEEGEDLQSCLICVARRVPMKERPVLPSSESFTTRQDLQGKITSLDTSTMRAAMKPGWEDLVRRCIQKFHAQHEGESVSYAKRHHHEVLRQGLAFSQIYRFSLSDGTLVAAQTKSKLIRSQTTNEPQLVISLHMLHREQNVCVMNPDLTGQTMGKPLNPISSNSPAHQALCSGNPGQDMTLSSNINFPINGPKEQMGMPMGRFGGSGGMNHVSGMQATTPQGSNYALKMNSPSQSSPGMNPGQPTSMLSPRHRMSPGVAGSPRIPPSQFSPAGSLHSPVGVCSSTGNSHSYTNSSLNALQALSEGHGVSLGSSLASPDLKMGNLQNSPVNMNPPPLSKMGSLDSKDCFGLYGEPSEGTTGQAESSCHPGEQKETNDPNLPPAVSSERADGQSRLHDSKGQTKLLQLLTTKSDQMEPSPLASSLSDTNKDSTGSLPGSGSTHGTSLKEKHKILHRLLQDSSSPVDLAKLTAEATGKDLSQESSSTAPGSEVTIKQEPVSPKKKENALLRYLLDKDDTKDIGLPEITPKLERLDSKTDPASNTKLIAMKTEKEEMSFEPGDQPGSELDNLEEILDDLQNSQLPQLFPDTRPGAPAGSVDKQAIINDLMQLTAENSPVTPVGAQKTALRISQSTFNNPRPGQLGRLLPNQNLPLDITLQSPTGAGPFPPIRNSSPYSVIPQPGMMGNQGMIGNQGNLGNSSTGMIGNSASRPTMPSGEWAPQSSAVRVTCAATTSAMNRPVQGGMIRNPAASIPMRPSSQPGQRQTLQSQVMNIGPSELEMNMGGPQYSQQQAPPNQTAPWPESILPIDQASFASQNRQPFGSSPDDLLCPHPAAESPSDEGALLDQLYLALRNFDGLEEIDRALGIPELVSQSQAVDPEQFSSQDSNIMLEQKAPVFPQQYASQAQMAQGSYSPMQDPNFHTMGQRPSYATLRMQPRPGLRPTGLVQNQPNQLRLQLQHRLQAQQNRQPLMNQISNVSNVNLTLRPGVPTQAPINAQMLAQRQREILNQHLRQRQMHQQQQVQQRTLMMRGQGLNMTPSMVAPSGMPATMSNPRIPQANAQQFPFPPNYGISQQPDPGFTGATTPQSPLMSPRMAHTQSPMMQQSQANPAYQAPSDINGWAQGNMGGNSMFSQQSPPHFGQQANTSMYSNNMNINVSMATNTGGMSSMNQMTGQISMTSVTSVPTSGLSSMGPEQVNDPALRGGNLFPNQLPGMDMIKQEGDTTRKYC
# [15] = Gal4-VP16 luciferase reporter inhibitors, counter-screen for COUP-TFII antagonist project, cell-based, luminescence, HEK293 (AID 687007; in the data active means inhibition above about 13%); conditions: at 8.5 µM, stronger effect = higher value
# [16] = biological target: COUP transcription factor 2 (Homo sapiens) (UniProt P24468); assay: NR2F2 transcriptional activity inhibitors, confirmation, cell-based, luciferase reporter, HEK293, triplicate (AID 687008;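 active means mean inhibition over three repeats above a set limit taken from the earlier primary screen, cut at about 38% in these data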;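 further: 100% = cells given the luciferase reporter alone without the COUP-TF2 vector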); conditions: HEK293 NGFI-A luciferase reporter, luminescence; at 8.5 µM; stronger effect = higher value
# Sequence of COUP transcription factor 2 (Homo sapiens) (P24468 whole entry, looked up): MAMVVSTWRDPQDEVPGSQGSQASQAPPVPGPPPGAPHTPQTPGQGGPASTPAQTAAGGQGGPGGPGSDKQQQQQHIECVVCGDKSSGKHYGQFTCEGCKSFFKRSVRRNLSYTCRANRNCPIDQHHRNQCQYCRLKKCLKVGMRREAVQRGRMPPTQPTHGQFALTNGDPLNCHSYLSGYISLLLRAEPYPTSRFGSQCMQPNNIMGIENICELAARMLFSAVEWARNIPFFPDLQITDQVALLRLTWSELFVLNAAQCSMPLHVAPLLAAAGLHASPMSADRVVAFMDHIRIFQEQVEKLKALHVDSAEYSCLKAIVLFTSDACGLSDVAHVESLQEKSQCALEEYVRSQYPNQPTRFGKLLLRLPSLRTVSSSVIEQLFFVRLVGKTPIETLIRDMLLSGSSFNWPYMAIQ
# [17] = biological target: Bcl-2-like protein 1 (Homo sapiens) (UniProt Q07817); assay: Bcl-xL inhibitors blocking Bim BH3 binding, confirmation, counter-screen for MCL1 inhibitor project, biochemical, fluorescence polarization (AID 2166;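 active means inhibition above a cutoff equal to the mean inhibition of all tested compounds plus 3 SD, cut at about 30% in these data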); conditions: GST-Bcl-xL / FITC-Bim BH3 peptide FP binding; at 10.9 µM; stronger effect = higher value
# Sequence of Bcl-2-like protein 1 (Homo sapiens) (Q07817 whole entry, looked up): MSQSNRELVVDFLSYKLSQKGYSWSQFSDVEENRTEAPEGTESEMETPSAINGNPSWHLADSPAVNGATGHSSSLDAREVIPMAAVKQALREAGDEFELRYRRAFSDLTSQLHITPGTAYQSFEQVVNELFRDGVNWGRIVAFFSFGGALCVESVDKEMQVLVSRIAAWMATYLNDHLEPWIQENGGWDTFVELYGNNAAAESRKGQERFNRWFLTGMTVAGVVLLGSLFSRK
# [18] = biological target: Induced myeloid leukemia cell differentiation protein Mcl-1 (Homo sapiens) (UniProt Q07820); assay: inhibitors of MCL1 binding to BIM-BH3, confirmation, biochemical, fluorescence polarization, triplicate (AID 2168;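 active means inhibition above the average of all tested compounds plus 3 SD, cut at about 40% in these data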;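 further: 0% = DMSO wells and 100% = unlabeled Bim-BH3 control peptide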); conditions: GST-MCL1 / FITC-Bim-BH3 fluorescence polarization; at 10.9 µM; stronger effect = higher value
# Sequence of Induced myeloid leukemia cell differentiation protein Mcl-1 (Homo sapiens) (Q07820 whole entry, looked up): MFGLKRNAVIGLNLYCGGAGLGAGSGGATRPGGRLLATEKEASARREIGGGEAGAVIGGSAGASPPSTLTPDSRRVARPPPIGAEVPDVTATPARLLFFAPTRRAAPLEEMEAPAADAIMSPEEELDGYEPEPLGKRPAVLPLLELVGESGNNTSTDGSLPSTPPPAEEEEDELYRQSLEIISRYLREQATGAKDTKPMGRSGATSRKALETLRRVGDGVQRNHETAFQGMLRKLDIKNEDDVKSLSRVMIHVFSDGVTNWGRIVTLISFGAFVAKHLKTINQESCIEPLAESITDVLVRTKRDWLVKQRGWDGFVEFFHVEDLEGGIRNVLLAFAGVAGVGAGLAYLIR
# [19] = biological target: Platelet-activating factor acetylhydrolase (Homo sapiens) (UniProt Q13093); assay: pPAFAH (PLA2G7) enzyme inhibitors, confirmation, biochemical, fluorescence polarization, human (AID 463230;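 active means mean inhibition of the triplicate above the hit cutoff set for the earlier primary screen, cut at about 25% in these data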;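 further: 0% = enzyme with DMSO and 100% = wells lacking pPAFAH enzyme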); conditions: recombinant pPAFAH, FP-Rh probe fluorescence polarization; at 3.39 µM; stronger effect = higher value
# Sequence of Platelet-activating factor acetylhydrolase (Homo sapiens) (Q13093 whole entry, looked up): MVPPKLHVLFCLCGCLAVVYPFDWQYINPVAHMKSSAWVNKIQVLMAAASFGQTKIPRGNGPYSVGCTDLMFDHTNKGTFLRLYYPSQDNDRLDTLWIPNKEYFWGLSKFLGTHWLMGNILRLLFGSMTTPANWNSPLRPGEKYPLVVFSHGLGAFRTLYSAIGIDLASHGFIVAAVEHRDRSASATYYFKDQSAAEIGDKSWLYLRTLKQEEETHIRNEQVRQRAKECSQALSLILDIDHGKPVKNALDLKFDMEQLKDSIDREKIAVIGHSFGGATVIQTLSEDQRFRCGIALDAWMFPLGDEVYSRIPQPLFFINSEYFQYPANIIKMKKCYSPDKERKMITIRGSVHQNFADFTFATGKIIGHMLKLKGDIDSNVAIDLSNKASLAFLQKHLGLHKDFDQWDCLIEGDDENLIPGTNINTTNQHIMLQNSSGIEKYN
# [20] = compounds interfering with TAMRA-BSA probe, counter-screen for TCR-CD3 interaction inhibitor project, biochemical, fluorescence, TAMRA-labeled BSA (AID 652035; in the data active means inhibition above about 23%;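 further: 0% = buffer low control and 100% = reference high control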); conditions: TAMRA-labeled BSA probe fluorescence counterscreen; at 9.4 µM; stronger effect = higher value
# [21] = tested on: T-cell receptor (TCR)-CD3 interaction, human; assay: TCR-CD3 interaction inhibitors, retest, confirmation, biochemical, fluorescence, TAMRA-labeled TCR probe (AID 652036; in the data active means inhibition above about 19%); conditions: TAMRA-labeled TCR probe fluorescence binding assay; at 9.4 µM; stronger effect = higher value
# [22] = biological target: Protein phosphatase methylesterase 1 (Homo sapiens) (UniProt Q9Y570); assay: PME-1 inhibitor activity retest, confirmation, biochemical, fluorescence polarization, FP-Rh probe, triplicate (AID 2171;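 active means inhibition above the hit cutoff set in the earlier primary screen, cut at about 27% in these data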;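 further: 0% = enzyme with DMSO and 100% = wells lacking PME-1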); conditions: recombinant PME-1, FP-Rh probe fluorescence polarization; at 5.9 µM; stronger effect = higher value
# Sequence of Protein phosphatase methylesterase 1 (Homo sapiens) (Q9Y570 whole entry, looked up): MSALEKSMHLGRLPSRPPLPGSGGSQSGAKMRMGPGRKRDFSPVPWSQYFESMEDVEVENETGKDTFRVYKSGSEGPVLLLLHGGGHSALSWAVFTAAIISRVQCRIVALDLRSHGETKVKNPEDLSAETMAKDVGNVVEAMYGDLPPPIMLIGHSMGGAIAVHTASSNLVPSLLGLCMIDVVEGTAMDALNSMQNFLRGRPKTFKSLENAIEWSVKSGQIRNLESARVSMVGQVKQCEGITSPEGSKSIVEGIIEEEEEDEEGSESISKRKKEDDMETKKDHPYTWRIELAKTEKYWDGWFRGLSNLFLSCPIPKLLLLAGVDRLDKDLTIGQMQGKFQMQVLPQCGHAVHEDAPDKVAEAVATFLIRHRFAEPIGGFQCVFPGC
# [23] = biological target: Platelet-activating factor acetylhydrolase IB subunit alpha1 (Homo sapiens) (UniProt Q15102); assay: PAFAH1B3 enzyme inhibitors, confirmation, biochemical, fluorescence polarization, human (AID 493032;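 active means average inhibition over triplicate runs above the hit cutoff set in the earlier primary screen, cut at about 25% in these data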;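 further: 0% = enzyme with DMSO and 100% = wells lacking PAFAH1B3 protein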); conditions: recombinant PAFAH1B3, FP-Rh activity-based probe, at 3.39 µM, stronger effect = higher value
# Sequence of Platelet-activating factor acetylhydrolase IB subunit alpha1 (Homo sapiens) (Q15102 whole entry, looked up): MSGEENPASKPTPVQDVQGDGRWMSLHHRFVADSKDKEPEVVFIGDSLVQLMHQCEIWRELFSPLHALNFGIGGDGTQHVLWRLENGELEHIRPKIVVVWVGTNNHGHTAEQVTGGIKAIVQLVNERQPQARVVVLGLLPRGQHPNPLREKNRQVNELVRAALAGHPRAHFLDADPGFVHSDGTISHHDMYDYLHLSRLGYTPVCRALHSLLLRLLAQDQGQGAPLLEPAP
smiles,measurement,setting,value
COc1cccc(/C=N/Nc2ncc(C(F)(F)F)cc2Cl)c1O,inhibition,[1],12.9% (active)
same,inhibition,[2],16.2% (active)
same,inhibition,[3],16.3%
same,inhibition,[4],7.89%
same,inhibition,[5],9.3%
same,inhibition,[6],12.8%
COc1ccc(/C=C/C(=O)OCC(=O)Nc2cccc(Oc3ccccc3)c2)c(OC)c1,inhibition,[7],47.3% (active)
Clc1ccccc1CSc1nnc(-c2ccco2)c(-c2ccco2)n1,inhibition,[7],1%
same,inhibition,[8],23.6%
same,inhibition,[9],2.03%
same,inhibition,[10],27.6%
Cc1ccc(-c2cn3cc(C)ccc3n2)cc1,inhibition,[11],85% (active)
same,inhibition,[12],8.78%
same,inhibition,[13],45.9% (active)
same,inhibition,[14],69.2% (active)
same,inhibition,[15],20.1% (active)
same,inhibition,[16],43.9% (active)
c1ccc(CSc2nnc(-c3ccco3)c(-c3ccco3)n2)cc1,inhibition,[7],1.53%
same,inhibition,[17],13.9%
same,inhibition,[18],59.9% (active)
same,inhibition,[8],33.6%
same,inhibition,[19],33.6% (active)
O=[N+]([O-])c1cc(Cl)cc(/C=N/NC(=S)Nc2cc(S(=O)(=O)N3CCOCC3)ccc2Cl)c1O,inhibition,[7],46.8% (active)
same,inhibition,[17],24.4%
same,inhibition,[18],42.4% (active)
same,inhibition,[9],125% (active)
same,inhibition,[20],-14.9%
same,inhibition,[21],38.1% (active)
same,inhibition,[10],77.1% (active)
Cc1ccc(NS(=O)(=O)c2ccc(N/N=C/c3ccccc3OCC(=O)O)c([N+](=O)[O-])c2)c(C)c1,inhibition,[7],17.7%
same,inhibition,[22],74.8% (active)
same,inhibition,[19],84.3% (active)
same,inhibition,[9],50.2% (active)
Cc1ccc(C2C3=C(Nc4[nH]n(-c5ccccc5)c(=O)c42)c2ccccc2C3=O)cc1 (stereo not drawn),inhibition,[7],56.8% (active)
COc1ccc(-c2csc(NC(=O)COC(=O)Cc3ccc(Cl)cc3Cl)n2)cc1,inhibition,[7],3.19%
C/C(=C\c1ccco1)C1Nc2cccc3cccc(c23)N1,inhibition,[7],26.3% (active)
COc1ccc2nc(Nc3nc4cc5c(cc4s3)OCCO5)sc2c1,inhibition,[7],-9.21%
CC[N+](C)(CC)CCC[n+]1c(-c2ccccc2)c2cc(N)ccc2c2ccc(N)cc21,inhibition,[7],61.8% (active)
same,inhibition,[8],85.8% (active)
COc1ccc(NS(=O)(=O)c2cc(NC(=O)CC(=O)c3ccc([N+](=O)[O-])cc3)ccc2C)cc1,inhibition,[7],44.3% (active)
same,inhibition,[22],-1.55%
same,inhibition,[9],28.7%
O=C(C[n+]1cc(Br)cc2ccccc21)c1ccc(F)cc1,inhibition,[17],23%
same,inhibition,[18],22.2%
O=C(N/N=C/c1sc(N2CCCCC2)nc1-c1cccs1)c1cccnc1,inhibition,[7],9.2%
same,inhibition,[23],12.7%
same,inhibition,[9],58.4% (active)
O=C(Nc1ccc(-c2csc(Nc3cccc(C(F)(F)F)c3)n2)cc1)c1cccc(C(F)(F)F)c1,inhibition,[7],33.6% (active)
